From PubChem BioAssay (Tox21)
Several values for one entry are separate records, joined by “and”; a condition that tells them apart may be missing. Equal entries are not always repeated. Results filed as inconclusive are left out. Entries that show only a call come without a potency. More than one record can exist for a structure, and the calls need not agree. Activity calls are given as the source filed them. Calls follow the shape of the dose curve; as a rule, active = well fitted cell-killing curve with a large enough effect in the repeat runs; inconclusive = weak or mixed curves, or effect the other way; inactive = no such curve, though single readings can be large or run the other way.

experiment: qHTS assay to identify small molecule agonists of the vitamin D receptor (VDR) signaling pathway - cell viability counter screen (AID 743224); conditions: VDR-bla HEK293T viability, CellTiter-Glo luminescence, 16 h; series mostly up to 62.6 µM; activity change, negative = cytotoxicity: at the top concentration; also: nearly all actives have a fitted effect of over 50% in size
Text: U.S. Tox21 Program National Center for Advancing Translational Sciences [NCATS] NIH Chemical Genomics Center [NCGC] U.S. Environmental Protection Agency [EPA] National Institutes of Environmental Health Sciences [NIEHS] National Toxicology Program [NTP] U.S. Food and Drug Administration [FDA] Tox21 Assay Overview: The vitamin D receptor (VDR), a member of nuclear hormone receptor superfamily, plays a critical role in calcium homeostasis and bone metabolism. It is also involved in cell differentiation and growth, and thrombogenicity. […] The cytotoxicity of the Tox21 compound library against the VDR-bla cell line was tested in parallel by measuring the cell viability using CellTiter-Glo assay (Promega, Madison, WI) in the same wells.
Tox21 Assay Protocol Summary: VDR-bla cells were dispensed at 2,000 cells/6 uL/well into black wall/clear-bottom 1536-well plates using a Multidrop Combi (Thermo Fisher Scientific, Waltham, MA) dispenser. After the assay plates were incubated at a 37C and 5% CO2 for 4 h, 23 nL of compounds dissolved in DMSO, positive controls or DMSO only was transferred to the assay plate by a Pintool station (Kalypsys, San Diego, CA). The plates were incubated at 37C and 5% CO2 for 16 h. After 1 uL of LiveBLAzerTM B/G FRET substrate was added using a Bioraptr Flying Reagent Dispenser (FRD) workstation (Beckman Coulter, Indianapolis, IN, USA), the plates were incubated at room temperature for 2 h, and fluorescence intensity was measured by an Envision plate reader (PerkinElmer, Shelton, CT). For cell viability readout that measures cytotoxicity, 3 ul/well of CellTiter-Glo reagent was added into the assay plates using a FRD. After 30 min incubation at room temperature, the luminescence intensity in the plates was measured using a ViewLux (PerkinElmer) plate reader.
Potency is read from the fitted curve at half-maximal effect.

**Q.** Which Potency does the source give for `C[N+](C)(C)CCO` here?
**A.** inactive

**Q.** With `c1ccc2cc3ccccc3cc2c1` as the compound, how does the Potency read?
**A.** inactive

**Q.** For `CCCCCCCCCCCCCO`, which Potency is on record?
**A.** inactive

**Q.** With `Nc1ccc(N)c(Cl)c1` as the compound, how does the “activity change, negative = cytotoxicity” value read?
**A.** -4.83% (inactive)

**Q.** With `CC1(C)NC(=O)N(c2ccc([N+](=O)[O-])c(C(F)(F)F)c2)C1=O` as the compound, how does the Potency read?
**A.** inactive

**Q.** Which Potency does the source give for `CCCCCCCCCCC(CO)CCCCCCCC` (stereo not given) here?
**A.** inactive

**Q.** For `Nc1ccc2c(O)cc(S(=O)(=O)O)cc2c1`, which Potency is on record?
**A.** inactive

**Q.** For `O=S1(=O)CCCO1`, which Potency is on record?
**A.** inactive

**Q.** For `CNC[C@H](O)c1ccc(O)c(O)c1`, which Potency is on record?
**A.** inactive

**Q.** For `CCC/C=C/C=O`, which Potency is on record?
**A.** inactive

**Q.** For `O=C(O)c1cc(=O)[nH]c(=O)[nH]1`, which “activity change, negative = cytotoxicity” value is on record?
**A.** -7.34% (inactive)

**Q.** Which “activity change, negative = cytotoxicity” value does the source give for `C1CN(SSN2CCOCC2)CCO1` here?
**A.** -2.44% (inactive)

**Q.** Which Potency does the source give for `Cc1ccc(S(=O)(=O)O)cc1C` here?
**A.** inactive

**Q.** For `CC(=O)[C@H]1CC[C@H]2[C@@H]3CC=C4C[C@@H](O)CC[C@]4(C)[C@H]3CC[C@]12C`, which Potency is on record?
**A.** inactive

**Q.** With `CC(=O)Oc1ccc(C(c2ccc(OC(C)=O)cc2)c2ccccn2)cc1` as the compound, how does the Potency read?
**A.** inactive

**Q.** Which Potency does the source give for `Brc1nc2ccccc2s1` here?
**A.** inactive

**Q.** With `Cc1cccc(Nc2ccccc2C(=O)O)c1C` as the compound, how does the Potency read?
**A.** inactive

**Q.** With `CC(C)[N+](C)(CCOC(=O)C1c2ccccc2Oc2ccccc21)C(C)C` as the compound, how does the Potency read?
**A.** inactive

**Q.** For `CCc1cccc2c3c([nH]c12)C(CC)(CC(=O)O)OCC3` (stereo not given), which Potency is on record?
**A.** inactive

**Q.** With `CC1(C)O[C@@H]2C[C@H]3[C@@H]4C[C@H](F)C5=CC(=O)C=C[C@]5(C)[C@@]4(F)[C@@H](O)C[C@]3(C)[C@]2(C(=O)CO)O1` as the compound, how does the Potency read?
**A.** inactive

**Q.** With `C=C1C[C@H]2[C@@H]3C=C(C)C4=CC(=O)CC[C@]4(C)[C@H]3CC[C@]2(C)[C@@]1(OC(C)=O)C(C)=O` as the compound, how does the Potency read?
**A.** inactive

**Q.** Which Potency does the source give for `OC[C@H]1O[C@@H]2O[C@H]3[C@H](O)[C@@H](O)[C@@H](O[C@H]4[C@H](O)[C@@H](O)[C@@H](O[C@H]5[C@H](O)[C@@H](O)[C@@H](O[C@H]6[C@H](O)[C@@H](O)[C@@H](O[C@H]7[C@H](O)[C@@H](O)[C@@H](O[C@H]1[C@H](O)[C@H]2O)O[C@@H]7CO)O[C@@H]6CO)O[C@@H]5CO)O[C@@H]4CO)O[C@@H]3CO` here?
**A.** inactive

**Q.** For `c1ccc2c(c1)ccc1cc3c(ccc4ccccc43)cc12`, which Potency is on record?
**A.** inactive

**Q.** With `CCOC(=O)C(C)Oc1ccc(Oc2cnc3cc(Cl)ccc3n2)cc1` (stereo not given) as the compound, how does the Potency read?
**A.** inactive

**Q.** For `Cc1ccc(C)c(O)c1`, which Potency is on record?
**A.** inactive

**Q.** With `ClC/C=C/CCl` as the compound, how does the Potency read?
**A.** inactive

**Q.** Which Potency does the source give for `IC(I)I` here?
**A.** inactive

**Q.** For `CCCOCCO`, which Potency is on record?
**A.** inactive

**Q.** Which Potency does the source give for `COc1ccc2nc(N)sc2c1` here?
**A.** inactive

**Q.** For `OCCNCCO`, which Potency is on record?
**A.** inactive

**Q.** Which Potency does the source give for `CC(C)(Oc1ccc(Cl)cc1)C(=O)O` here?
**A.** inactive

**Q.** Which Potency does the source give for `C=CC(=O)OCCCC` here?
**A.** inactive

**Q.** Which “activity change, negative = cytotoxicity” value does the source give for `CC1=CC(C)(C)Nc2ccccc21` here?
**A.** 0.148% (inactive)

**Q.** With `CN(Cc1cnc2nc(N)nc(N)c2n1)c1ccc(C(=O)N[C@@H](CCC(=O)O)C(=O)O)cc1` as the compound, how does the Potency read?
**A.** 30.9 nM (active) and 188 nM (active)

**Q.** Which Potency does the source give for `CC/C=C\C/C=C\C/C=C\CCCCCCCC(=O)O` here?
**A.** inactive and 49 µM (active)

**Q.** With `CC[C@]12CCCN3CCc4c(n(c5ccccc45)[C@@](O)(C(=O)OC)C1)[C@@H]32` as the compound, how does the Potency read?
**A.** inactive

**Q.** For `CC1(C)OC(=O)NC1=O`, which Potency is on record?
**A.** inactive

**Q.** Which Potency does the source give for `FC(F)(F)C(Cl)Br` (stereo not given) here?
**A.** inactive

**Q.** For `OC[C@@H](O)[C@@H](O[C@@H]1O[C@H](CO)[C@H](O)[C@H](O)[C@H]1O)[C@H](O)[C@@H](O)CO`, which Potency is on record?
**A.** inactive

**Q.** Which Potency does the source give for `CN(C)CCCN1c2ccccc2Sc2ccc(Cl)cc21` here?
**A.** 21.9 µM (active)
